Screens: PubChem, The Scripps Research Institute Molecular Screening Center
KLK7 zymogen act = proKLK7 zymogen activators, primary screen, biochemical, fluorescence intensity | Kallikrein-7 (Homo sapiens), P49862 | purified proKLK7, EDANS-DABCYL substrate fluorescence; 100% is mature enzyme control, 0% vehicle | activation, % at 7 µM | 370,000 compounds, 0.9% hits;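 active = activation above the mean of all tested compounds plus 3 SD, computed per campaign excluding outliers beyond control limits, cut at about 13% in these data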
PLC-gamma1 inh = PLC-gamma1 enzyme inhibitors, primary screen, biochemical, fluorescence, purified enzyme; inhibition, % at 12.2 µM; 1-phosphatidylinositol 4,5-bisphosphate phosphodiesterase gamma-1 (Homo sapiens), P19174; fluorogenic substrate; 370,000 compounds, 0.84% hits; in the data active = inhibition above about 9.5%
PLCb3 inh = human PLC-beta3 inhibitors, primary screen, biochemical, fluorescence; inhibition, % at 12.2 µM; 370,000 compounds, 0.18% hits; Purified PLC-beta3, fluorogenic substrate; 1-phosphatidylinositol 4,5-bisphosphate phosphodiesterase beta-3 (Homo sapiens), Q01970; in the data active = inhibition above about 11%;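 note: 0% = median of compound wells on plate and 100% = full blocker control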
ADAM17 inh = ADAM17 inhibitors, primary screen, biochemical, QFRET; 370,000 compounds, 0.83% hits; AID 720648, 2013; recombinant ADAM17, EDANS/DABCYL FRET peptide cleavage; inhibition, % at 6.95 µM;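 active = inhibition above the mean of compounds lying between control limits plus 3 SD, set per campaign, cut at about 8.5% in these data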;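 note: 0% = DMSO-only wells as the low control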
ADAM10 inh = human ADAM10 inhibitors, primary screen, biochemical, QFRET, HTS | inhibition, % at 7 µM | recombinant ADAM10, EDANS/DABCYL FRET peptide cleavage, 3 h | 370,000 compounds, 0.62% hits | AID 720582, 2013 | Disintegrin and metalloproteinase domain-containing protein 10 (Homo sapiens), O14672;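 active = inhibition above a per-campaign cutoff equal to the mean of compounds falling between control-based bounds plus 3 SD, cut at about 20% in these data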;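 note: 0% = DMSO wells while the 100% control is not disclosed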
Target sequence (O14672 214-748 limits assumed): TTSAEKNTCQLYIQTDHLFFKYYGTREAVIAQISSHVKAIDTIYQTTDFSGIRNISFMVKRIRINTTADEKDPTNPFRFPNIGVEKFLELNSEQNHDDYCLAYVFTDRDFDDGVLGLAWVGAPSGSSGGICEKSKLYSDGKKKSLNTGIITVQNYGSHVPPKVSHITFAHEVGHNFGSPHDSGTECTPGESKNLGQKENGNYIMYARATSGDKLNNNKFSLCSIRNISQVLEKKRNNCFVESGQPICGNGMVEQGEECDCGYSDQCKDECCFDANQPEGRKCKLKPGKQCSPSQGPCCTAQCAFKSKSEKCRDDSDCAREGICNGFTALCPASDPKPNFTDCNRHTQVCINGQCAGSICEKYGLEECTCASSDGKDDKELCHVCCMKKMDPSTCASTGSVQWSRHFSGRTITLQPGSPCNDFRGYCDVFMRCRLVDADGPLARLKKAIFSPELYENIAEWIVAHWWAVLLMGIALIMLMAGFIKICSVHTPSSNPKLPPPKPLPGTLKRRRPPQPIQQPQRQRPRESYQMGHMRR
Numbers without * were called inactive; i = inactive; . = not tested or not shown; ! = repeats disagree. Rows were chosen to be rich in hits. Some 2.9% of all compounds tested hit in one or more screens of this group.

SMILES | KLK7 zymogen act | PLC-gamma1 inh | PLCb3 inh | ADAM17 inh | ADAM10 inh
COc1ccc(NC(=O)N2CCCC(c3nc(-c4ccc(C(C)C)cc4)no3)C2)cc1 (stereo not given) | 1 | 1 | 5 | 11* | 25*
Cc1ccccc1C(=O)OCC(=O)Nc1cccc(S(=O)(=O)N2CCCCC2)c1 | 1 | 0 | 0 | 2 | -3
CCC1CCC/C1=N\NC(=O)c1ccccc1C (stereo not given) | 1 | 10* | 7 | 8 | 6
O=C(CSC1=NNC(c2ccccn2)S1)Nc1cccc(Cl)c1 (stereo not given) | -1 | -3 | -11 | 5 | 22*
COc1cc(C(=O)N/N=C/c2ccc(OC(=O)c3cccc(C)c3)cc2)ccc1O | 0 | 16* | 3 | 0 | 15
CCCN(CCC)C(=S)NC(=O)c1ccc(Cl)cc1Cl | 0 | 13* | 8 | 3 | 13
Cc1ccc(C2=CC(c3ccccc3)n3ncnc3N2)cc1 (stereo not given) | 53* | i | i | -164 | i
Cc1ccc(NC(=O)CN(C)C(=O)CSc2nccn2C)cc1 | 0 | 14* | 7 | 3 | 5
Cn1nc(C(=O)N2CCc3ccccc3C2)c2ccccc2c1=O | 0 | 2 | 2 | -2 | 4
CCOC(=O)C(=NC1CCCCC1)NNc1cccc(C(F)(F)F)c1 | 7 | -5 | -8 | 0 | -7
O=C1OCCN1C(=O)[C@H]1[C@H](c2ccc(F)cc2)C(c2cccc(Cl)c2)=NN1c1ccccc1 | -342 | i | i | -266 | i
O=C(CCCc1ccccc1)Nc1cccnc1Cl | -1 | 3 | 12* | 5 | 6
COc1ccc(C(=O)N2CCC(N3CCN(c4ccccc4)CC3)CC2)cc1OC | 0 | 3 | 5 | 0 | 2
O=S1(=O)N[C@H](Cc2ccccc2)COc2cc(N3CCCCC3)ccc21 | 0 | -1 | -2 | 1 | -2
COc1ccc(N2C(=O)CC(NCc3cccs3)C2=O)cc1 (stereo not given) | 1 | 11* | 5 | 2 | 5
O=C(Nc1ccccc1Cl)c1cc(C2CCCN(C(=O)c3ccccc3)C2)on1 (stereo not given) | 0 | 7 | 11* | 3 | -5
Cc1n[nH]c(C)c1S(=O)(=O)NCCc1ccccc1 | 0 | 5 | 6 | 3 | 1
COC(=O)C(C(=O)OC)C1C=CCN(C(C)=O)C1 (stereo not given) | 0 | 29* | 0 | 1 | -3
CC(C)NC(=O)CSc1ccccc1C(=O)N1CCN(S(=O)(=O)Cc2ccccc2)CC1 | 0 | 11* | -2 | 1 | 0
COCOc1cccc(CN2CCC2(C)C(=O)Nc2ccc(C)c(O)c2)c1 (stereo not given) | 0 | 2 | -6 | -1 | -7
COC(=O)[C@H](C(C)C)N(Cc1cn(Cc2ccc(C)cc2)nn1)S(=O)(=O)c1ccc(F)cc1Br | 0 | 2 | 4 | 2 | 2
O=C(CNc1cccc2ccccc12)N/N=C/c1ccc(C(=O)O)cc1 | 1 | -10 | -11 | -14 | -35
Cc1cccc(C)c1NC(=O)C1(C)CSCC(=O)N1CCOc1ccccc1 (stereo not given) | 0 | 12* | 11* | 7 | 2
C[C@@H](Oc1ccccc1)c1nnn(Cc2ccccc2)c1-c1c([C@@H](C)Oc2ccccc2)nnn1Cc1ccccc1 | 0 | 16* | 3 | 8 | 10
CC(C)(CN1CCNCC1)NS(=O)(=O)c1ccc(Cl)cc1 | 0 | 16* | -1 | -2 | 6
SMILES | KLK7 zymogen act | PLC-gamma1 inh | PLCb3 inh | ADAM17 inh | ADAM10 inh
CC(C)[C@@H]1Cc2[nH]n(C)c(=O)c2[C@H](c2ccc(F)cc2)O1 | 0 | 1 | 2 | -5 | -11
COc1ccc(-c2cc(C(=O)NCCN3CCOCC3)c3ccccc3n2)cc1OC | -1 | -115 | -175 | 5 | -7
COc1ccc(NC(=O)N(C)C[C@H]2Oc3c(NC(=O)Nc4ccc(C(F)(F)F)cc4)cccc3C(=O)N([C@H](C)CO)C[C@@H]2C)cc1 | 0 | 2 | 4 | 9.9* | 19
CCOc1ccc(/C=C2\CCC(C3CCCC3)C2=O)cc1OC (stereo not given) | -1 | 0 | -5 | -2 | -4
Cc1cc(C(=O)COC(=O)c2ccc3c(c2)OCO3)c(C)n1Cc1cccs1 | 0 | 10* | 4 | 8 | 6
COC(=O)C1CN(C2CCCC2)CCS(=O)(=O)N1Cc1cn(Cc2ccc(Cl)cc2)nn1 (stereo not given) | 1 | 0 | 2 | -3 | 4
Brc1cc2ccccc2[n+](Cc2ccccc2)c1 | 0 | -2 | -1 | -5 | -6
O=C(Cc1ccc(Cl)cc1)NNC(=O)c1ccco1 | 0 | 7 | -4 | 1 | -4
O=C(c1cccs1)N1C[C@H](O)[C@@H](n2cc(C3CC3)nn2)C[C@@H]1c1ccccc1 | 0 | 11* | 4 | 0 | 0
Cc1ccccc1CN1C(=O)CSCC1(C)C(=O)NCc1ccccc1 (stereo not given) | 1 | 2 | 3 | -4 | -15
CCN(c1ccccc1)S(=O)(=O)c1ccc(C(=O)Nc2ccncc2)cc1 | 0 | 6 | 2 | -1 | 6
CCOC(=O)c1cc2c(=O)n3ccccc3nc2n(Cc2ccco2)c1=NC(=O)c1ccccc1OC | 8 | -380 | i | -470 | i
CC(=O)C(C(C)=O)c1c(Cl)c(O)c(O)c2c(C(=O)c3ccccc3)coc12 | -1 | 7 | -6 | 15* | 32*
COc1ccccc1N1CCN(C2=Nc3cccc4cccc2c34)CC1 | 3 | -98 | -114 | -7 | -8
CN(C(=O)c1cccc(NC(=O)Cc2cccc(NC(=O)C3CCN(C(=O)C4CC4)CC3)c2)c1)C1CC1 | 0 | 13* | 10 | 6 | 8
COc1ccc(S(=O)(=O)N(C)C[C@H]2OCCCC[C@H](C)Oc3ccc(NC(=O)Nc4ccc(F)cc4)cc3C(=O)N([C@H](C)CO)C[C@H]2C)cc1 | 0 | -4 | 0 | 7 | 14
N#CCC[C@H]1CC[C@]2(CCCN(C(=O)c3ccno3)C2)O1 | 0 | 5 | -1 | -4 | -9
CC(=O)N(Cc1ccccc1)c1ccc(C(=O)O)cc1 | 0 | 9.7* | 8 | 5 | -1
CCN1CCN(c2cc(C)c3cc(NC(=O)c4cc(OC)cc(OC)c4)ccc3n2)CC1 | 0 | -18 | -29 | -2 | -3
Cc1ccc(C(=O)Nc2ccc(Oc3ccc(C(=O)O)c(C(=O)O)c3)cc2)cc1C | 0 | 11* | 4 | 1 | 7
CC(=O)Nc1ccc(S(=O)(=O)N[C@@H](C)C(=O)N2CCN(c3ccccn3)CC2)cc1 | 0 | 6 | -1 | 0 | -4
COc1ccc(NC(=O)c2sc3nc(-c4cccnc4)ccc3c2N)cc1 | 0 | -48 | -66 | -3 | -6
Cc1ccc(N=C2SC(C(=O)Nc3ccc(OC(F)(F)F)cc3)C(N)=C2C(=O)Nc2c(C)cc(C)cc2C)cc1 (stereo not given) | -1 | -5 | -6 | 14* | 27*
CC1=C2NC(N)=[N+](Cc3ccccc3)CC2n2c(=O)n(-c3ccccc3)c(=O)n2C1 (stereo not given) | 0 | -4 | 1 | -4 | -10
CCOC(=O)c1nn(-c2ccc3c(c2)OCO3)cc1O | 32* | -303 | -384 | -60 | -245
